{
  "source": "PubChem BioAssay AID1159580",
  "about": "(chemical genetic matrix, 2015)",
  "test": "chemical genetic growth profiling, strain panel (AID 1159580);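 further: tested at 20 µM; growth read once vehicle control cultures reached saturation at 30 °C; 1 = growth at the plate median or of vehicle wells; lower values mean less growth of the strain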",
  "conditions": "S. cerevisiae deletion strains, growth OD",
  "note": "Values joined by “and” are separate entries in the source; they are usually repeats but may differ in a detail not shown here. Equal entries are not always repeated. Screen size: about 5,500 compounds; about 2,000 (36%) were called active. Roughly 18% stayed inconclusive and do not appear here. Some of the results follow. A number with no mark means an inactive call. No stated cut-off is given here; in the data, active means normalized growth mostly below about 0.91 (no sharp cut-off); inconclusive means no clear call, values can overlap the other calls; inactive means mostly above about 0.92.",
  "data": [
    {"compound": "C#C[C@]1(O)CCC2C3CCc4cc(O)ccc4C3CC[C@@]21C", "note": "(some centres not stated)", "values": [
      {"measurement": "normalized growth", "setting": "locus YAL013W, strain DEP1, hits give low values", "value": 1},
      {"measurement": "normalized growth", "setting": "locus YAL021C, strain ccr4, hits give low values", "value": 1.06},
      {"measurement": "normalized growth", "setting": "locus YAL026C, strain drs2, hits give low values", "value": 0.951},
      {"measurement": "normalized growth", "setting": "locus YAL030W, strain snc1, hits give low values", "value": 1.02},
      {"measurement": "normalized growth", "setting": "locus YBL061C, strain skt5, hits give low values", "value": 0.998},
      {"measurement": "normalized growth", "setting": "locus YBR009C, strain hhf1, hits give low values", "value": "0.894 (active)"},
      {"measurement": "normalized growth", "setting": "locus YBR021W, strain FUR4, hits give low values", "value": 0.94},
      {"measurement": "normalized growth", "setting": "locus YBR023C, strain chs3, hits give low values", "value": 0.996},
      {"measurement": "normalized growth", "setting": "locus YBR171W, strain sec66, hits give low values", "value": 1.02},
      {"measurement": "normalized growth", "setting": "locus YBR229C, strain ROT2, hits give low values", "value": 1.02},
      {"measurement": "normalized growth", "setting": "locus YBR231C, strain swc5, hits give low values", "value": 1},
      {"measurement": "normalized growth", "setting": "locus YBR279W, strain paf1, hits give low values", "value": 1},
      {"measurement": "normalized growth", "setting": "locus YCL011C, strain gbp2, hits give low values", "value": 1.01},
      {"measurement": "normalized growth", "setting": "locus YCL016C, strain dcc1, hits give low values", "value": 0.988},
      {"measurement": "normalized growth", "setting": "locus YCL029C, strain bik1, hits give low values", "value": 0.942},
      {"measurement": "normalized growth", "setting": "locus YCL061C, strain MRC1, hits give low values", "value": 0.968},
      {"measurement": "normalized growth", "setting": "locus YCL069W, strain vba3, hits give low values", "value": 1.02},
      {"measurement": "normalized growth", "setting": "locus YCR088W, strain abp1, hits give low values", "value": 1.02},
      {"measurement": "normalized growth", "setting": "locus YDL005C, strain med2, hits give low values", "value": 1.04},
      {"measurement": "normalized growth", "setting": "locus YDL035C, strain GPR1, hits give low values", "value": "0.853 (active)"},
      {"measurement": "normalized growth", "setting": "locus YDL040C, strain nat1, hits give low values", "value": 1.03},
      {"measurement": "normalized growth", "setting": "locus YDL074C, strain BRE1, hits give low values", "value": 0.833},
      {"measurement": "normalized growth", "setting": "locus YDL101C, strain DUN1, hits give low values", "value": 0.989},
      {"measurement": "normalized growth", "setting": "locus YDL185W, strain tfp1, hits give low values", "value": 1.02},
      {"measurement": "normalized growth", "setting": "locus YDL192W, strain arf1, hits give low values", "value": 1.01},
      {"measurement": "normalized growth", "setting": "locus YDR001C, strain nth1, hits give low values", "value": 1.04},
      {"measurement": "normalized growth", "setting": "locus YDR069C, strain doa4, hits give low values", "value": 0.991},
      {"measurement": "normalized growth", "setting": "locus YDR101C, strain arx1, hits give low values", "value": 0.956},
      {"measurement": "normalized growth", "setting": "locus YDR137W, strain rgp1, hits give low values", "value": "0.738 (active)"},
      {"measurement": "normalized growth", "setting": "locus YDR159W, strain sac3, hits give low values", "value": 0.908},
      {"measurement": "normalized growth", "setting": "locus YDR162C, strain NBP2, hits give low values", "value": 0.843},
      {"measurement": "normalized growth", "setting": "locus YDR195W, strain ref2", "value": "1.25 [resistant] (active)"},
      {"measurement": "normalized growth", "setting": "locus YDR297W, strain sur2, hits give low values", "value": 1.01},
      {"measurement": "normalized growth", "setting": "locus YDR318W, strain mcm21, hits give low values", "value": 0.945},
      {"measurement": "normalized growth", "setting": "locus YDR334W, strain swr1, hits give low values", "value": 1.05},
      {"measurement": "normalized growth", "setting": "locus YDR335W, strain msn5, hits give low values", "value": 0.959},
      {"measurement": "normalized growth", "setting": "locus YDR388W, hits give low values", "value": 1.02},
      {"measurement": "normalized growth", "setting": "locus YDR392W, strain spt3, hits give low values", "value": "0.617 (active)"},
      {"measurement": "normalized growth", "setting": "locus YDR502C, strain sam2, hits give low values", "value": 0.93},
      {"measurement": "normalized growth", "setting": "locus YEL003W, strain gim4, hits give low values", "value": 0.938},
      {"measurement": "normalized growth", "setting": "locus YEL037C, strain rad23, hits give low values", "value": 1.02},
      {"measurement": "normalized growth", "setting": "locus YEL061C, strain CIN8 (second series), hits give low values", "value": 1.03},
      {"measurement": "normalized growth", "setting": "locus YEL061C, strain CIN8, hits give low values", "value": 1.04},
      {"measurement": "normalized growth", "setting": "locus YER015W, strain faa2, hits give low values", "value": 1.01},
      {"measurement": "normalized growth", "setting": "locus YER016W, strain bim1, hits give low values", "value": 0.934},
      {"measurement": "normalized growth", "setting": "locus YER110C, hits give low values", "value": 1.03},
      {"measurement": "normalized growth", "setting": "locus YER111C, strain swi4, hits give low values", "value": 1.06},
      {"measurement": "normalized growth", "setting": "locus YER155C, strain BEM2 (second series), hits give low values", "value": 1.07},
      {"measurement": "normalized growth", "setting": "locus YER155C, strain BEM2, hits give low values", "value": 1.06},
      {"measurement": "normalized growth", "setting": "locus YER167W, strain BCK2, hits give low values", "value": 1},
      {"measurement": "normalized growth", "setting": "locus YFR010W, strain ubp6, hits give low values", "value": 1.01},
      {"measurement": "normalized growth", "setting": "locus YGL078C, strain dbp3, hits give low values", "value": "0.904 (active)"},
      {"measurement": "normalized growth", "setting": "locus YGL086W, strain mad1, hits give low values", "value": 0.951},
      {"measurement": "normalized growth", "setting": "locus YGL167C, strain pmr1, hits give low values", "value": 1.02},
      {"measurement": "normalized growth", "setting": "locus YGL173C, strain kem1, hits give low values", "value": 0.904},
      {"measurement": "normalized growth", "setting": "locus YGL227W, strain vid30, hits give low values", "value": 1.05},
      {"measurement": "normalized growth", "setting": "locus YGL240W, strain doc1, hits give low values", "value": 0.918},
      {"measurement": "normalized growth", "setting": "locus YGL248W, strain PDE1, hits give low values", "value": 0.952},
      {"measurement": "normalized growth", "setting": "locus YGL253W, strain hxk2, hits give low values", "value": 0.963},
      {"measurement": "normalized growth", "setting": "locus YGR078C, strain PAC10, hits give low values", "value": 0.877},
      {"measurement": "normalized growth", "setting": "locus YGR135W, strain pre9, hits give low values", "value": 0.949},
      {"measurement": "normalized growth", "setting": "locus YGR252W, strain gcn5, hits give low values", "value": "0.653 (active)"},
      {"measurement": "normalized growth", "setting": "locus YHR013C, strain ard1, hits give low values", "value": "1.17 [resistant] (active)"},
      {"measurement": "normalized growth", "setting": "locus YHR027C, strain rpn1, hits give low values", "value": 0.981},
      {"measurement": "normalized growth", "setting": "locus YHR030C, strain SLT2, hits give low values", "value": "1.02 and 0.96"},
      {"measurement": "normalized growth", "setting": "locus YHR079C, strain IRE1 (second series), hits give low values", "value": 0.979},
      {"measurement": "normalized growth", "setting": "locus YHR079C, strain IRE1, hits give low values", "value": 0.968},
      {"measurement": "normalized growth", "setting": "locus YHR094C, strain hxt1, hits give low values", "value": 1.03},
      {"measurement": "normalized growth", "setting": "locus YHR129C, strain ARP1, hits give low values", "value": 0.993},
      {"measurement": "normalized growth", "setting": "locus YHR142W, strain chs7, hits give low values", "value": 0.946},
      {"measurement": "normalized growth", "setting": "locus YHR200W, strain rpn10, hits give low values", "value": 1.01},
      {"measurement": "normalized growth", "setting": "locus YIL066C, strain RNR3, hits give low values", "value": 0.913},
      {"measurement": "normalized growth", "setting": "locus YIL073C, strain SPO22, hits give low values", "value": 1.01},
      {"measurement": "normalized growth", "setting": "locus YIL125W, strain kgd1, hits give low values", "value": 1},
      {"measurement": "normalized growth", "setting": "locus YIR030C, strain dcg1, hits give low values", "value": 0.999},
      {"measurement": "normalized growth", "setting": "locus YJL092W, strain hpr5, hits give low values", "value": 1.02},
      {"measurement": "normalized growth", "setting": "locus YJL095W, strain BCK1 (second series), hits give low values", "value": 1},
      {"measurement": "normalized growth", "setting": "locus YJL095W, strain BCK1, hits give low values", "value": "0.861 and 1"},
      {"measurement": "normalized growth", "setting": "locus YJL115W, strain asf1, hits give low values", "value": 1.05},
      {"measurement": "normalized growth", "setting": "locus YJL129C, strain trk1, hits give low values", "value": 0.946},
      {"measurement": "normalized growth", "setting": "locus YJL134W, strain LCB3, hits give low values", "value": 1.03},
      {"measurement": "normalized growth", "setting": "locus YJL154C, strain vps35, hits give low values", "value": 1.05},
      {"measurement": "normalized growth", "setting": "locus YJL164C, strain tpk1, hits give low values", "value": 0.952},
      {"measurement": "normalized growth", "setting": "locus YJL166W, strain qcr8, hits give low values", "value": 0.973},
      {"measurement": "normalized growth", "setting": "locus YJL168C, strain set2, hits give low values", "value": 1.02},
      {"measurement": "normalized growth", "setting": "locus YJL187C, strain SWE1 (second series), hits give low values", "value": 0.931},
      {"measurement": "normalized growth", "setting": "locus YJL187C, strain SWE1, hits give low values", "value": 1.02}
    ]}
  ]
}
